Shown are actives, neighbours in structure and some others; about 11% of the full set was active somewhere.
PNC inhibitor: perinucleolar compartment assembly inhibition | AID 2417 | 140,000 tested, 3.1% active | activity change (PNC), negative = inhibition, % at 10 µM | PC3M PTB-GFP, PNC prevalence imaging, 16 h; active compounds read low;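 active = readout at or below -70, meaning at least 70% loss of cells showing the perinucleolar compartment, a nuclear body marking cancer cells; inconclusive = readout between -30 and a set limit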;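 note: plate controls were DMSO wells for no effect and camptothecin positive control wells for full effect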
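PC3M cells stably expressing PTB-GFP, 750–1000 cells/well, treated 16 h at 37 °C with compound (23 nl of library stock), in duplicate. After paraformaldehyde fixation and Hoechst stain, imaged at 20x; PNC prevalence scored by image analysis.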
ALDH1A1 inh: blocks purified human ALDH1A1 activity | AID 1030 | P00352 | Potency, µM (doses to about 75.3 µM), for inactives: at the top dose activity, negative = inhibition, hits mostly inhibitors | 220,000 tested, 7.3% active | Purified ALDH1A1, NADH fluorescence, propionaldehyde substrate;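 note: potency is the fitted concentration of half-maximal effect; plate controls were no enzyme wells and a reference inhibitor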
IMPase inh: cell-permeable inhibitors of inositol monophosphatase (IMPase); CHO-M1 cells, IP1 accumulation, HTRF TR-FRET ratio; AID 901; P97697; 120,000 tested, under 10 active; inhibition (IP1 accumulation), % at 46.1 µM; active = well fitted curve in the direction sought with a large enough effect in the signal ratio, not every such curve was filed as active; inconclusive = small, poorly fitted or top-dose-only effect, or a change in a side signal; inactive = no such curve, though single readings can be large or run the other way; the % refers to the signal ratio;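 note: cells stimulated with carbachol in lithium chloride buffer; plate controls were DMSO basal wells for no effect and reference inhibitor wells for full effect; higher means more IMPase inhibition seen as more IP1 and lower FRET ratio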
Target sequence (P97697 whole entry, looked up): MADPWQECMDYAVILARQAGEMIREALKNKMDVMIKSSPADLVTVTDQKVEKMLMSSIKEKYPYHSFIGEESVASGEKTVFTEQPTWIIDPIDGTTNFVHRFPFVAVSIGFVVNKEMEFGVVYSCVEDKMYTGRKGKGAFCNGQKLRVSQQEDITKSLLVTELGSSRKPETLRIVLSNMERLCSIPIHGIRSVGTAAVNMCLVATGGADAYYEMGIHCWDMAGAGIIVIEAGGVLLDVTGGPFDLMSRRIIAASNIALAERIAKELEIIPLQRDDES
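Cellular IMPase inhibition is scored as a rise in cytosolic IP1, detected by competitive TR-FRET between d2-labelled IP1 and a europium anti-IP1 antibody. M1-expressing CHO cells were stimulated with carbachol for 30 min at 37C, with lithium (50 mM LiCl) present in the buffer.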
HPGD inh: HPGD (human) dehydrogenase inhibition. P15428. purified HPGD, NADH fluorescence kinetic, PGE2 substrate. Potency, µM, for the others: at the top dose activity change, negative = inhibition, actives largely listed as inhibitors. 150,000 tested, 4.3% active. AID 894; note: potency is the fitted concentration of half-maximal effect
Target sequence (P15428 whole entry, looked up): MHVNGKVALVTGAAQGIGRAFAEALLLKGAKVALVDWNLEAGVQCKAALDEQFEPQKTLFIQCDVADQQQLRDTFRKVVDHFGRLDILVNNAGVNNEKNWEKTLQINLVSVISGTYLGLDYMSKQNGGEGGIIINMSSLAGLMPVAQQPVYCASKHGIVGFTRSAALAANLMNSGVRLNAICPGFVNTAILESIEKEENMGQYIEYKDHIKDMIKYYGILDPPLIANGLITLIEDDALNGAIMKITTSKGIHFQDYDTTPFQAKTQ
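NADH formation kinetics: reaction with 30 uM PGE2 and 1 mM NAD+ (final), 20 nM enzyme, Tris-HCl pH 8 with Tween 20, after 15 min compound preincubation at room temperature. Fluorescence change, last versus first of five reads.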
IMPase Li inh: IMPase inhibition in cells with lithium potentiation; CHO-M1 cells, IP1 TR-FRET (IP-One), carbachol + lithium; 210,000 tested, 0.35% active; AID 1457; Potency, µM (doses to about 59.4 µM), for the others: at the top dose activity, negative = IMPase inhibition, most hits filed as inhibitors; active = well fitted inhibition curve with a large enough effect; inconclusive = small, poorly fitted or top-dose-only effect; inactive = no such curve, though single readings can be large or run the other way;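 note: IP1 builds up when IMPase is blocked and the TR-FRET signal falls; potency is the fitted concentration of half-maximal effect; plate controls were basal vehicle for no effect and high inhibitor control for full effect; nearly all actives have a fitted effect of over 50% in size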
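IP1 accumulation measured by competitive TR-FRET in lysed CHO-M1 cells after 30 min compound exposure at 37C, with a small lithium addition to potentiate weak responses. Hill-equation AC50 from ratio and donor-channel data.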
* marks the source's active call; other numbers are inactive results; ? = inconclusive; . = no result given; [ ] = another dose, or the depositor's remark. Unless noted, calls come from the whole dose curve; as a rule, active = well fitted inhibition curve with a large enough effect (not every such curve was filed as active); inconclusive = small, poorly fitted or top-dose-only effect, or another doubt; inactive = no such curve, though single readings can be large or run the other way. Unless noted, % is set by controls: 0 for no effect and ±100 for the full control effect.

SMILES	PNC inhibitor	ALDH1A1 inh	IMPase inh	HPGD inh	IMPase Li inh
C=CCn1c(COc2ccccc2F)nnc1SCC(=O)NC(=O)NCc1ccco1	-20	?	1	-7%	-3%[38.3 µM]
Cc1ccc(NC(=O)C(Nc2ccccc2)c2ccccc2)cc1 (centres undefined)	-25	-9%	.	-4%	5%
CC(C)CSc1nnc(-c2ccccc2)c(-c2ccccc2)n1	.	.	5	.	.
O=C(Nc1cccnc1)c1c(F)c(F)c(F)c(F)c1F	-107*	3%	3	-6%	11%[38.3 µM]
CCOc1ccccc1NC(c1nnc(-c2ccccc2)o1)c1ccc(F)cc1Cl (centres undefined)	.	.	4	.	.
O=C(CSc1nnc(SCc2ccc(Cl)cc2)s1)c1ccc2c(c1)OCO2	-7	2.2µM*	.	-12%	4%
CCOC(=O)c1sc2nc3c(cc2c1N)COC(C)(CC)C3 (centres undefined)	-12	?	-8	?	18%[38.3 µM]
CCCn1c(SCC(=O)Nc2ccccc2CC)nnc1C(C)C	?	-9%	9	-1%	-13%
CCCN1C(=O)/C(=C/c2ccc3c(c2)OCO3)NC1=S	.	2.2µM*	.	.	-4%
Cc1ccc(NC(=S)N/N=C/c2ccc([N+](=O)[O-])s2)cc1	35	11µM*	.	?	4%
O=C(C1=C[C@H](c2ccccc2)C[C@H](OCCCCO)O1)N1CCOCC1	.	-4%	.	.	-4%
COc1cc2cc(C(c3nnnn3C3CCCC3)N3CCc4ccccc43)c(=O)[nH]c2cc1OC (centres undefined)	?	-11%	4	-8%	4%[38.3 µM]
Cc1cc(C)c2c(CN3CCN(Cc4ccc5c(c4)OCO5)CC3)cc(=O)oc2c1C	-22	1.6µM*	4	-6%	28%[38.3 µM]
CC(C)c1ccc(-n2cnn(-c3ncccc3[N+](=O)[O-])c2=O)cc1	.	14µM*	.	.	4%
O=C(NN=C1CCC(c2ccccc2)CC1)c1cc2c(s1)CCCC2 (centres undefined)	-6	7.9µM*	23	-10%	0%
CCOC(=O)CNS(=O)(=O)c1cc(-c2nn(C)c(=O)c3ccccc23)ccc1C	?	?	-2	16µM*	24%[38.3 µM]
CCOC(=O)C(CSCC(=O)c1ccc(Cl)cc1)NC(=O)OC(C)(C)C (centres undefined)	19	20µM*	3	-9%	33%[38.3 µM]
COc1ccc(/C=C/C(=O)c2ccc(O)cc2)cc1COc1ccc(F)cc1	?	?	3	.	.
CCOC(=O)C1CCCN(C2CC(=O)N(c3ccccc3)C2=O)C1 (centres undefined)	.	?	.	.	8%
NS(=O)(=O)c1ccc(NC(=O)c2ccccc2Cl)cc1	52	-5%	-7	-11%	24%[38.3 µM]
O=C(c1cccc(F)c1)N1CCC2(CCCN(c3cccc(-c4ccccc4)c3)C2)CC1	.	11µM*	.	-14%	3%
CC(C)(S)[C@H](N)C(=O)O	.	12%[13.5 µM]	.	-6%	-1%
CNc1ncncc1-c1ccccc1C(F)(F)F	.	16%	.	.	10%
COC(=O)C1=C(C(=O)OC)[C@@H]2N(Cc3ccccc3)c3ccccc3[C@@]23C[C@@H](C(=O)OC)N(S(=O)(=O)c2ccc(C)cc2)C3=N1	.	-2%[13.5 µM]	.	-7%	9%
[N-]=[N+]=CC(=O)C(Cc1ccccc1)N1C(=O)c2ccccc2C1=O (centres undefined)	11	2.8µM*	2	-13%	1%[38.3 µM]
SMILES	PNC inhibitor	ALDH1A1 inh	IMPase inh	HPGD inh	IMPase Li inh
O=C1/C(=C/c2ccco2)CCC1C1CCCC1 (centres undefined)	.	?	.	.	-1%
CC/C=C\C/C=C\C/C=C\C/C=C\C/C=C\C/C=C\CCC(=O)NCC(=O)O	.	?	.	-12%	7%
CN(C)/C=C1/C(=O)N(c2ccc([N+](=O)[O-])cc2)N=C1c1ccccc1	?	16µM*	.	-15%	8%
O=C(/C=C/c1ccco1)NCCCN1CCOCC1	.	?	.	.	9%
CC(C)(C)n1nnnc1C(c1ccc(C(F)(F)F)cc1)N(Cc1ccc(F)cc1)Cc1ccco1 (centres undefined)	-119*	3%	8	-10%	22%
COC(=O)C1=C2SC(C)C(=O)N2C(N)=C(C#N)C1c1ccc(OC)c(OC)c1 (centres undefined)	-14	13µM*	25[9.22 µM]	?	-15%[38.3 µM]
COc1ccccc1NC(=S)NCCc1ccc(S(N)(=O)=O)cc1	.	?	.	.	8%
CC1(C)CC(=O)c2sc(NC(=O)C(C)(C)C)nc2C1	.	?	.	.	-6%
